From the supplement of paper PMC7156485

Columns and labels:
Details in all cases: concentration: 10 µM; 24 h
HCC1569 [1] = test: cell number relative to DMSO (% of DMSO); higher = more cells (less growth inhibition / toxicity)
Method in brief: (§1)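 Cells were seeded at 800 per well in 384-well plates with RPMI containing 10% FBS; both HCC1569 and TDF lines were used. Compounds were added at 10 µM for 24 h at 37 °C, in triplicate, before fixation in 3.7% formaldehyde and staining with a rabbit anti-H1.0 antibody, an AlexaFluor 647 secondary and DAPI. H1.0 nuclear intensity or cell number is reported as percent of the plate control using the median of replicates, and HCC1569 values were smoothed for positional effects.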

TDF [2] = test: as above
Method in brief: as §1

TDF [3] = test: H1.0 immunofluorescence intensity relative to DMSO (% of DMSO); higher = stronger H1.0 induction, active = 120 or more
Method in brief: as §1

HCC1569 [4] = test: H1.0 immunofluorescence intensity relative to DMSO (% of DMSO); higher = stronger H1.0 induction, active = 140 or more
Method in brief: as §1
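Throughout, for H1.0 immunofluorescence intensity relative to DMSO: TDF is a line of transformed human dermal fibroblasts of mesenchymal origin.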
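Throughout, for cell number relative to DMSO: TDF denotes transformed human dermal fibroblasts of mesenchymal origin.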

| SMILES | cell number (HCC1569 [1]) | cell number (TDF [2]) | H1.0 immunofluorescence intensity (TDF [3]) | H1.0 immunofluorescence intensity (HCC1569 [4]) |
| --- | --- | --- | --- | --- |
| O=C(Nc1nc2ccccc2n1CCN1CCOCC1)c1cccc([N+](=O)[O-])c1 [IRAK-1/4 Inhibitor] | 98.2 | 104 | 91.2 (inactive) | 117 (inactive) |
| CC(C)NCC(O)COc1cccc2[nH]ccc12 (stereo not drawn) [S(-)-Pindolol] | 102 | 107 | 84.4 (inactive) | 98.4 (inactive) |
| CCCCOc1cc(CC2CNC(=O)N2)ccc1OC (configuration not stated) | 101 | 110 | 85.3 (inactive) | 86.2 (inactive) |
| Cl.NC1(C(=O)O)CCCCC1 [1-Amino-1-cyclohexanecarboxylic acid hydrochloride] | 100 | 106 | 95.3 (inactive) | 86.6 (inactive) |
| CCCCCCCCCCCCCCCC(=O)NCC(COP(=O)([O-])OCC[N+](C)(C)C)OCC (racemic) [rac-2-Ethoxy-3-hexadecanamido-1-propylphosphocholine] | 96.1 | 96.3 | 97.5 (inactive) | 104 (inactive) |
| CNc1cc2c(Nc3cccc(Br)c3)ncnc2cn1 | 87.2 | 95.7 | 91.3 (inactive) | 135 (inactive) |
| CCc1nn(CCCN2CCN(c3cccc(Cl)c3)CC2)c(=O)n1CCOc1ccccc1 [Nefazodone] | 98.9 | 100 | 95.5 (inactive) | 110 (inactive) |
| Cc1cc(C)c(NC(=O)CC(CC(=O)[O-])c2cccc3ccccc23)c(C(=O)N2CCC3(CCCC3)CC2)c1.[Na+] (configuration not stated) | 105 | 102 | 101 (inactive) | 99.8 (inactive) |
